# Source: the supplement of paper PMC6555819
# Key:
# Test in all cases: PBM binding z-score (relative to random genomic background probes); higher = stronger binding; sequences stand for … in GC…GCGATTGACAGCGTAGAATGAAGG
# [1] = tested on: RARb homodimer (NR concentration 270 nM)
# Procedure, shortened: (§1)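 Antibodies against each partner of ligand-free nuclear receptor dimers (one per run) detected binding on custom Agilent 4×180K protein-binding microarrays after 1 h incubation. The double-stranded probes had 34-nt variable regions carrying direct-repeat seeds, single-nucleotide variants, half-site ablations and random human genomic background sequences. Binding z-scores, from regression-normalized fluorescence, use the random background probes as reference.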
# [2] = tested on: RARg:RXRa (NR concentration 270 nM, RXRa partner concentration 90 nM)
# Procedure, shortened: as §1
# [3] = tested on: RARg homodimer (NR concentration 270 nM)
# Procedure, shortened: as §1
# [4] = tested on: RXRa DBDmut IVT, anti-RXR (DBD mutation: RXRa K156A/R161A, NR concentration 90 nM)
# Procedure, shortened: as §1
# [5] = tested on: RXRa homodimer (NR concentration 180 nM)
# Procedure, shortened: as §1
# [6] = tested on: THRa:RXRa (NR concentration 90 nM, RXRa partner concentration 90 nM)
# Procedure, shortened: as §1
# [7] = tested on: THRa homodimer (NR concentration 90 nM)
# Procedure, shortened: as §1
# [8] = tested on: VDR homodimer (NR concentration 270 nM)
# Procedure, shortened: as §1
Sequence,PBM binding z-score [1],PBM binding z-score [2],PBM binding z-score [3],PBM binding z-score [4],PBM binding z-score [5],PBM binding z-score [6],PBM binding z-score [7],PBM binding z-score [8]
CCTAGTTGGTCACGAGGTCACACACCGGATATGA,4.65,5.36,4.66,1.84,5.19,4.43,4.41,3.84
GCATATAGGTAATACAAGGTGAAAATCCGATTGT,0.426,0.529,0.709,0.0693,0.677,3.98,0.487,0.0319
CTCGAAAGTTCGTGCTCAGGTGAGTATACCAAAC,1.55,2.29,1.52,2.83,1.01,2.86,0.851,1.88
ACATACAGGTGATGAAGGTAACTCAGGCTATCAT,0.492,0.787,0.615,0.27,0.874,1.16,0.135,0.174
GGAACGAGGGCATTCGAGTTGATCGCATGGCGAT,0.71,1.11,1.52,3.18,0.775,3.44,-0.598,3.38
TAGCCTAGGTCATGCGGGCAAGTATAGTGTCGGC,3.16,4,4.38,0.563,3.03,2.89,0.9,0.528
TCATATAGGTAAATGATAGGTGAAAGTCCGATCT,0.731,0.906,0.775,1.92,1.15,0.682,0.132,0.346
TTACCAAGGTGAGCTGAGTTCGTTGATCCAACTC,0.421,0.2,0.307,0.458,0.157,2.71,0.173,3.63
CCTTACGGGTCCAGGTTATAGCACGGGTGGTACG,0.293,-0.0416,0.158,-0.824,0.106,0.171,0.291,0.862
CGAACTAGGTCATCAAGGACAGTGAATACATTGA,3.18,3.95,4.85,1.92,2.67,3.87,2.11,1.83
AGAGCGAGGGCACGCTGAGTTGATAGCAGAGTAG,1,1.76,1.96,1.28,1.06,1.51,-0.183,1.48
ATCTCTAGCTAACCAAGTTCAGTGAATGCCGAAC,1.01,0.314,0.399,0.573,0.0234,0.509,0.214,2.29
ATCTCTAGGTAAAGTTCAGTGACAGATCGATAGA,2.63,1.99,2.63,1.51,1.39,1.31,0.436,2.61
CAAACTAGGTCAAGGCCAAAGTCGGTTTGTGCCA,3.53,3.91,4.51,1.81,2.77,2.91,1.39,1.22
ATCTCTAGGTAAAAGTTCAGAGAATCCCGAGGAT,2.16,2.02,1.97,0.853,1.87,1.24,-0.00417,1.91
ACTATTAATTGAGACGAGGGCAACCGATAGGTTG,1.56,0.73,0.967,0.688,0.753,1.33,1.03,1.64
CAAACTAGGTCATCCAGGACAGTGAATACATTGA,3.12,4.15,4.93,2.37,3.09,3.76,2.38,2.21
CCGACTGGGGCATAAGGTTACCATGAGCCAGCCC,1.89,1.81,0.826,-0.562,1.32,2.05,1.17,-0.247
ATCTCTAGGTAAAAGTACAGTGAATCCCGAGGAT,-0.337,0.567,0.702,-0.00884,0.199,0.284,0.0784,0.123
GCAACGAGGGCAAAGTTGATAGCATCTGTCGACG,0.991,1.89,1.57,2.62,1.81,1.19,-0.191,1.21
GCGACTGGGGCAAAGCAGGTTACCATAAGGTTGG,1.15,0.472,0.712,-0.374,0.33,2.84,0.0306,-0.59
CGTCTAAGGTCAATGCTAGGTCAGTGAAAGCATT,5.09,7.91,7.34,3.82,6.12,4.67,4.42,3.13
TCTATTAGTTGATGGGCAACCGACGAGTCCGTTT,-0.181,-0.125,-0.0889,1.49,0.101,-0.425,0.00181,0.831
CCTACTGGGCCACGAAAGGTCATTGCTTCAGTGA,4.75,4.81,4.35,0.871,4.81,3.73,0.827,2.61
GCGACTGGGACAAAGCAGGTTACCATAAGGTTGG,0.587,0.308,0.367,-0.523,0.419,1.59,0.162,-0.161
GCTTACGGGTAAAAGGTTATAGCATGAATAGAAT,1.59,2.68,1.35,0.423,3.38,1.64,-0.0699,0.48
CAACCTAGGTCAAAGGTCAAAGTCGAGCCAACCA,5.33,9.2,7.77,3.16,10.1,5.01,1.81,3.91
TGTCAAAGTTCAAAGGTAGCGTAAGTATCCACAC,3.86,5.84,5.8,4.41,6.07,2.76,-0.0719,3.39
TCTTGTAGATCAAAAGAGGTTAAGAAAGTGCGCT,0.976,0.867,0.449,0.343,1.35,2.6,-0.614,0.274
